Experimental data published in the supplement of paper PMC10849652.
Of roughly 7,900 targets only a part is listed; those with a hit were picked by preference. About 0.6% of all pairs of compound and target were hits. Values without a mark were called inactive.

Chain of UniProt Q14149 (Q14149 whole entry, looked up): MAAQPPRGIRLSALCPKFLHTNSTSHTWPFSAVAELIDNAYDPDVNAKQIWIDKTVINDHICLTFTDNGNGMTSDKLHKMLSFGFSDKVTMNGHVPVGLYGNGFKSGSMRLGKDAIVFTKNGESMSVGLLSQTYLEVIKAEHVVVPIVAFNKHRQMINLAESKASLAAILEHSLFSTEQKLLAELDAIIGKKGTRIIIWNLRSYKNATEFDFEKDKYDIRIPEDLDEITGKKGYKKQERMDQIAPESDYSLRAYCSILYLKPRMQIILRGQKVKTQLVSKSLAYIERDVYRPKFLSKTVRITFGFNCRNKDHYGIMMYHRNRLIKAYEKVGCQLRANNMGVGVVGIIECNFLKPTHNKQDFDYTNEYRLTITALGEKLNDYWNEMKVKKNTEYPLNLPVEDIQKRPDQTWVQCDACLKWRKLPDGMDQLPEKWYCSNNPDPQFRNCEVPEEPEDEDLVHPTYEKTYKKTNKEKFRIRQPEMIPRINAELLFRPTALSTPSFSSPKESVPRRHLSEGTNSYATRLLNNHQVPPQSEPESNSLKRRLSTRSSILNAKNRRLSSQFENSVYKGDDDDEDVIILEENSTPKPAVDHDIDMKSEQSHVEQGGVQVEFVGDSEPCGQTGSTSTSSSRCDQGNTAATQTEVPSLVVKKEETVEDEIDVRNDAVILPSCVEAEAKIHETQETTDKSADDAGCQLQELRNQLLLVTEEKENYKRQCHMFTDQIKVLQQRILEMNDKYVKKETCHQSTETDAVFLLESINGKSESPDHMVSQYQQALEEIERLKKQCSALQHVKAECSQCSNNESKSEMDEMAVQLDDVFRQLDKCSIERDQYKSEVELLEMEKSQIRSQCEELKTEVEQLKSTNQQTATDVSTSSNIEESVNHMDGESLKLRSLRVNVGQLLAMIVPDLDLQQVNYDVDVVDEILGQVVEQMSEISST
Chain of UniProt P35749 (P35749 whole entry, looked up): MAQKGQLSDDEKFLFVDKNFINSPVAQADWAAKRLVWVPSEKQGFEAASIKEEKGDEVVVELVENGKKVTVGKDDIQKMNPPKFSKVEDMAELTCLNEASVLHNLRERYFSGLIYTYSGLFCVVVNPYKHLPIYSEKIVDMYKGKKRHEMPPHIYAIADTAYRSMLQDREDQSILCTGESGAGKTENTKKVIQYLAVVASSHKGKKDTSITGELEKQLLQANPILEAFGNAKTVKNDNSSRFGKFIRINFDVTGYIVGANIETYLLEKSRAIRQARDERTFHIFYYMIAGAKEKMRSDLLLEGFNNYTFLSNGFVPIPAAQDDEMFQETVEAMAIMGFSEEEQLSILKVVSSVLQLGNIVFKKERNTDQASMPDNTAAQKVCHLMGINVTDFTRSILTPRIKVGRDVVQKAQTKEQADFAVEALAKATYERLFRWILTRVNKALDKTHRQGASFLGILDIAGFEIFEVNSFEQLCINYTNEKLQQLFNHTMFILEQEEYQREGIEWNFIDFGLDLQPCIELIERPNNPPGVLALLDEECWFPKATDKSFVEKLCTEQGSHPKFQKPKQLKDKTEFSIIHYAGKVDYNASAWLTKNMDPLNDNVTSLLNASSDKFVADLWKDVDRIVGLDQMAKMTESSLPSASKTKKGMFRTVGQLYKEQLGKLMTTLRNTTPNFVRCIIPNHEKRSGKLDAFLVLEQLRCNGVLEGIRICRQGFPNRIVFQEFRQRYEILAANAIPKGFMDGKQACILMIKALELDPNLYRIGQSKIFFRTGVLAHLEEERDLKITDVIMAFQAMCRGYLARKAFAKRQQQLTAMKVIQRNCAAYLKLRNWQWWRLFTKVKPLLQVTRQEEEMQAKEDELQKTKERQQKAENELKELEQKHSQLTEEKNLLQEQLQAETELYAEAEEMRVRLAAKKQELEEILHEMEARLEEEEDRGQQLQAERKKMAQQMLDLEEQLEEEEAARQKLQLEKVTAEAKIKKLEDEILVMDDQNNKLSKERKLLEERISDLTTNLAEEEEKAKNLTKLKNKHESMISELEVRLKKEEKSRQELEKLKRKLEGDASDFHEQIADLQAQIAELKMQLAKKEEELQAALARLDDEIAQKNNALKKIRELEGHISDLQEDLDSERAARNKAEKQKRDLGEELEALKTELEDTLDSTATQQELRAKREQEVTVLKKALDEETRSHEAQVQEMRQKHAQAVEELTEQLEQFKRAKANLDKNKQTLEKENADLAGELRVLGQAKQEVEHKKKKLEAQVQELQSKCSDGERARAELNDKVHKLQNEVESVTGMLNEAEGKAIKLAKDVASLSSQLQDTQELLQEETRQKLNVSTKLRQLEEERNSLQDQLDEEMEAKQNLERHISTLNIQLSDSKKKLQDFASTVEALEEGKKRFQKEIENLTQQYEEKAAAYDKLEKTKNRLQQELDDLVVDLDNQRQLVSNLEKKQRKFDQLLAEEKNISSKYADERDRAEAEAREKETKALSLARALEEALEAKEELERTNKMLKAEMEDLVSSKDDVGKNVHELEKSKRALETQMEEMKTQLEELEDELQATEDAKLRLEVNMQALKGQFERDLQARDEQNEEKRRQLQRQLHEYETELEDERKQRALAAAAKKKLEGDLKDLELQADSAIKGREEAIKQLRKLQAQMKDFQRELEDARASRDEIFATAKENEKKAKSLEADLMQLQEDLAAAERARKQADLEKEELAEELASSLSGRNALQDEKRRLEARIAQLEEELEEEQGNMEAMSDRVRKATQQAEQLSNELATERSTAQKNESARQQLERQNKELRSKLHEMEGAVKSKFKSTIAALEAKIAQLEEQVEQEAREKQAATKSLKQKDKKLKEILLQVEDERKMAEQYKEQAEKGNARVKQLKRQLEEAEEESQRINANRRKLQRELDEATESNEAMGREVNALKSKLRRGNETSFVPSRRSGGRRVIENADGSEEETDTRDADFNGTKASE
Chain of UniProt Q9Y314 (Q9Y314 whole entry, looked up): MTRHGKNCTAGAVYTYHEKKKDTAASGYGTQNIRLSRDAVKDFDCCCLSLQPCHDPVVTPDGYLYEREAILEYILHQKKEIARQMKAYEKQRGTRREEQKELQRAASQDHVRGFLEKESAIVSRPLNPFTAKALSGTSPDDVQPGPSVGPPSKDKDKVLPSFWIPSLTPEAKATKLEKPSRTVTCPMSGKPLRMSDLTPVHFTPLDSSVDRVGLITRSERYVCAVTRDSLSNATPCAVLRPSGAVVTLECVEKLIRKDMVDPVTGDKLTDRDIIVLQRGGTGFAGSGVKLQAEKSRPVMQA
Chain of UniProt P15559 (P15559 whole entry, looked up): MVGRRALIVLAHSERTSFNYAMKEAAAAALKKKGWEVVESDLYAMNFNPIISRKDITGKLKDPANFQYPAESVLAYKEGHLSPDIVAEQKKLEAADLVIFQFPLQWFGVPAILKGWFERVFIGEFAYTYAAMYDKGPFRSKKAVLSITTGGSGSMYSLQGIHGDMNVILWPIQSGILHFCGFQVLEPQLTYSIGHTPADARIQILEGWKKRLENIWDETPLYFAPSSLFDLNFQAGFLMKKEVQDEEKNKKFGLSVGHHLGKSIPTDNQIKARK
Chain of UniProt Q99549 (Q99549 whole entry, looked up): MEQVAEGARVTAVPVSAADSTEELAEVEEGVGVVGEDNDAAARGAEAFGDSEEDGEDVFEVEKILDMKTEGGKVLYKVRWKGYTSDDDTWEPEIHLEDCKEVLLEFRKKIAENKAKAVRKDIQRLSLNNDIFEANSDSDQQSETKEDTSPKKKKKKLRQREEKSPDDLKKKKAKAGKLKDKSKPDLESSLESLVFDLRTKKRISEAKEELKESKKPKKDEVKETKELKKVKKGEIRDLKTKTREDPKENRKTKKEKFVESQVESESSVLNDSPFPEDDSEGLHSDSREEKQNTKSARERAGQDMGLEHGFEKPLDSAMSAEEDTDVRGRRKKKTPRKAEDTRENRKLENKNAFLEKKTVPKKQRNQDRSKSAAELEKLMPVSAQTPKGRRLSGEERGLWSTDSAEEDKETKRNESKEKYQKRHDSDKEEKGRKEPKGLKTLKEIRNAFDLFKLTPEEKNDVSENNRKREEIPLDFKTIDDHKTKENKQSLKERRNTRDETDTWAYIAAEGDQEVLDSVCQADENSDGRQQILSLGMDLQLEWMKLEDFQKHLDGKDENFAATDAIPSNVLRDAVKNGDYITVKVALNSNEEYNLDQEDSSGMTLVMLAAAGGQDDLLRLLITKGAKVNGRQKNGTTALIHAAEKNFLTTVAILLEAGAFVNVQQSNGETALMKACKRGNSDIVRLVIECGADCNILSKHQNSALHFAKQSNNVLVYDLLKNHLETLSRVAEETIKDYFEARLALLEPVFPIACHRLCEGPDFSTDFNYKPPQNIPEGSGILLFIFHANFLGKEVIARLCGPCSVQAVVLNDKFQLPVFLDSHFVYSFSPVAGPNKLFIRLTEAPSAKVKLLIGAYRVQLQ
Chain of UniProt P00846 (P00846 whole entry, looked up): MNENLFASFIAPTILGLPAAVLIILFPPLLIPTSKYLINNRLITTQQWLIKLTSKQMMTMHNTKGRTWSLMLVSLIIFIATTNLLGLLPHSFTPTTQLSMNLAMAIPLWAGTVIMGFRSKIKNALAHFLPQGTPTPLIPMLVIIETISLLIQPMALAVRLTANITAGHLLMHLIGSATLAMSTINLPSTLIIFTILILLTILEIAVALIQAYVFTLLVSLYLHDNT
Chain of UniProt Q9BSU3 (Q9BSU3 whole entry, looked up): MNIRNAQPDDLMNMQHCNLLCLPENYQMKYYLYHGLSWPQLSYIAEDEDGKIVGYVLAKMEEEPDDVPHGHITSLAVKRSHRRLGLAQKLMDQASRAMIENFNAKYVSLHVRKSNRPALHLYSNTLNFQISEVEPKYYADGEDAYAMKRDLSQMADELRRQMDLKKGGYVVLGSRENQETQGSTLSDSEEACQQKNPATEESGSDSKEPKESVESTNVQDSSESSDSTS
Chain of UniProt Q96DE0 (Q96DE0 whole entry, looked up): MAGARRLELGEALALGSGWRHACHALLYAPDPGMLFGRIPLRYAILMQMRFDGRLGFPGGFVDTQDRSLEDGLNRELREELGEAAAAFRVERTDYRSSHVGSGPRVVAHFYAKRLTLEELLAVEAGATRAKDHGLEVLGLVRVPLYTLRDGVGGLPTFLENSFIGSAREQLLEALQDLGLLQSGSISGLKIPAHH

Each target was assayed with CC1=C(C=C(C=C1)NC(=O)C2=CC(=CC=C2)C(C)(C)C#N)NC3=CC4=C(C=C3)N=CN(C4=O)C (assay: log2 fold change, soluble protein after heating vs DMSO (PISA); higher = thermal stabilisation; K562 cells, 10 uM, 30 min; active = over 0.2 and 3.5 SD of the protein, either way, in both replicates (recomputed)).
Summary of the method: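 K562 cells at 2×10^6 cells/mL were treated for 30 min with 10 μM compound, and aliquots were heated for 3 min over 48°C-58°C before pooling. Extraction used PBS with 0.5% NP-40 at 4°C, and soluble protein was the supernatant after 21,000xg for 90 min, measured by TMTpro 16plex LC-MS/MS with channel sums equalised. Thermal stability values, relative to control samples and from duplicates, are log2 fold changes.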
With MRPS9 (UniProt P82933) the log2 fold change was 0.053. NMNAT1 (UniProt Q9HAN9) showed a log2 fold change of -0.079. Target NOP53 (UniProt Q9NZM5) has a log2 fold change of -0.052. In the case of MT-ND4 (UniProt P03905), the log2 fold change is reported as -0.064. PACRGL (UniProt Q8N7B6) was tested, and the log2 fold change was 0.01. In the case of NHLRC2 (UniProt Q8NBF2), the log2 fold change is reported as -0.06. NME7 (UniProt Q9Y5B8) gave a log2 fold change of -0.008. MRPS16 (UniProt Q9Y3D3) showed a log2 fold change of 0.055. With NR2C2 isoform 2 (UniProt P49116) the log2 fold change was -0.017. For MORC3 (UniProt Q14149), the log2 fold change was -0.02. Target NQO1 (UniProt P15559) has a log2 fold change of 0.075. Work on NDUFA7 (UniProt O95182) yielded a log2 fold change of -0.013. With NOB1 (UniProt Q9ULX3) the log2 fold change was 0.039. Work on NOP58 (UniProt Q9Y2X3) yielded a log2 fold change of -0.055. For NEMP1 (UniProt O14524), the log2 fold change was -0.051. NA, A0A0B4J2A0 was tested, and the log2 fold change was 0.016. OSBPL8 (UniProt Q9BZF1) was tested, and the log2 fold change was 0.209. Target NFX1 (UniProt Q12986) has a log2 fold change of -0.113. OTUD4 (UniProt Q01804) was tested, and the log2 fold change was -0.038. With NUMB (UniProt P49757) the log2 fold change was -0.006. With MUL1 (UniProt Q969V5) the log2 fold change was -0.061. For OXR1 (UniProt Q8N573), the log2 fold change was 0.005. NUP210 (UniProt Q8TEM1) gave a log2 fold change of -0.029. For MINK1 (UniProt Q8N4C8), the log2 fold change was -0.04. NUDT1 (UniProt P36639) gave a log2 fold change of -0.016. Target NAA11 (UniProt Q9BSU3) has a log2 fold change of -0.375. For NSDHL (UniProt Q15738), the log2 fold change was 0.073. Target MIS12 (UniProt Q9H081) has a log2 fold change of -0.008. Work on NFATC2 (UniProt Q13469) yielded a log2 fold change of -0.046. In the case of NUDT16 (UniProt Q96DE0), the log2 fold change is reported as -0.031. Target MRPS6 (UniProt P82932) has a log2 fold change of 0.081. Target MRPS18B (UniProt Q9Y676) has a log2 fold change of -0.036. For MPHOSPH8 isoform 2 (UniProt Q99549), the log2 fold change was -0.159. For NEK3 (UniProt P51956), the log2 fold change was 0.058. For MT-ATP6 (UniProt P00846), the log2 fold change was -0.009. In the case of MYH11 isoform 2 (UniProt P35749), the log2 fold change is reported as 0.009. In the case of NMT2 (UniProt O60551), the log2 fold change is reported as 0.006. Work on NOSIP (UniProt Q9Y314) yielded a log2 fold change of 0.02. For NELFA (UniProt Q9H3P2), the log2 fold change was -0.02.
